In article PMC5540273 (PLoS ONE, 2017):
“And” between values parts separate entries of the source, which are not always exact repeats. Identical values can stand only once. Like-named read-outs stand apart in the source and are kept apart here.

Assays:
ULK2 = conditions: concentration: 1 μM, replicates: in singlicate, n = 1
ULK3 = conditions: concentration: 1 μM, replicates: in singlicate, n = 1
VEGFR2 = tested on: T1, VEGFR2; conditions: concentration: 1 μM, replicates: in singlicate, n = 1
T1 construct: gene KDR

VPS34 = tested on: T2, VPS34; conditions: concentration: 1 μM, replicates: in singlicate, n = 1
T2 construct: gene PIK3C3

VRK2 = conditions: concentration: 1 μM, replicates: in singlicate, n = 1
WEE1 = conditions: concentration: 1 μM, replicates: in singlicate; n = 1
WEE2 = conditions: concentration: 1 μM, replicates: in singlicate, n = 1
WNK1 = conditions: concentration: 1 μM, replicates: in singlicate, n = 1
WNK2 = conditions: concentration: 1 μM, replicates: in singlicate, n = 1
WNK3 = conditions: concentration: 1 μM, replicates: in singlicate, n = 1
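Further: KINOMEscan kinase panel screen.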

SMILES	%Inh (ULK2)	%Inh (ULK3)	%Inh (VEGFR2)	%Inh (VPS34)	%Inh (VRK2)	%Inh (WEE1)	%Inh (WEE2)	%Inh (WNK1)	%Inh (WNK2)	%Inh (WNK3)	%Inh (ULK2; 1 µM)	%Inh (ULK3; 1 µM)	%Inh (VEGFR2; 1 µM)	%Inh (VPS34; 1 µM)	%Inh (VRK2; 1 µM)	%Inh (WEE2; 1 µM)	%Inh (WNK1; 1 µM)	%Inh (WNK2; 1 µM)	%Inh (WNK3; 1 µM)
CN1CCC(n2cnc(-c3ccc(F)cc3)c2-c2ccnc(NC3CCNCC3)n2)CC1 [SB-229482]	4%	19%	0%	50%	18%	0%	30%	21%	0%	49%	–	–	–	–	–	–	–	–	–
COc1ccc(-c2nc3n(c2-c2ccncc2)CCC3)cc1 [SKF-104493]	–	–	–	–	–	0%	–	–	–	–	13% and 0%	13% and 0%	15% and 0%	28% and 20%	7% and 0%	13% and 0%	27% and 0%	0% and 21%	33% and 16%
FC(F)(F)c1cc(Nc2nccc(-c3c(-c4ccc(Cl)cc4)nn4ncccc34)n2)ccc1Cl [GW829351]	6%	0%	0%	2%	56%	9%	0%	0%	0%	0%	–	–	–	–	–	–	–	–	–
CS(=O)(=O)CCNCc1ccc(-c2ccc3ncnc(Nc4ccc(OCc5ccccc5)c(Cl)c4)c3c2)o1.Cl [GW574783]	0%	0%	0%	18%	42%	12%	19%	11%	10%	29%	–	–	–	–	–	–	–	–	–
O=C(Nc1ccccc1)Nc1ccc(Oc2ccc3nccn3n2)cc1	0%	2%	–	14%	0%	3%	13%	0%	0%	0%	–	–	–	–	–	–	–	–	–
Nc1n[nH]c2nnc(-c3ccccc3)cc12 [SB-517389]	0%	10%	0%	0%	0%	21%	15%	10%	17%	5%	–	–	–	–	–	–	–	–	–
O=C(NCCCN1CCCC1=O)c1cnc(NCc2cc(Cl)ccc2Cl)nc1NC1CCNCC1	0%	0%	0%	0%	70%	0%	0%	0%	0%	0%	–	–	–	–	–	–	–	–	–
CCC(CC)(CC)n1cnc2c(N)ncnc21 [SKF-97620]	2%	42%	13%	34%	0%	9%	6%	21%	0%	26%	–	–	–	–	–	–	–	–	–
CC(C)(C)c1ccc(-n2cnc3c(N)ncnc32)cc1 [SKF-97263]	4%	17%	11%	0%	9%	0%	2%	3%	0%	0%	–	–	–	–	–	–	–	–	–
Cl.c1ccc(Cn2ccc3cc(Nc4ncnc5ccccc45)ccc32)cc1 [GW275568]	0%	9%	16%	0%	0%	12%	14%	5%	18%	27%	–	–	–	–	–	–	–	–	–
FC(F)(F)c1ccc(-c2nn3ncccc3c2-c2ccnc(Nc3cccc(C(F)(F)F)c3)n2)cc1 [GW828205]	0%	0%	0%	8%	0%	5%	11%	0%	0%	0%	–	–	–	–	–	–	–	–	–
Cc1ccc(O)cc1Nc1cc(C(F)(F)F)nc2ccc(-c3ccncc3)cc12 [GW630823]	0%	0%	0%	0%	0%	0%	30%	0%	0%	0%	–	–	–	–	–	–	–	–	–
Nc1nc(-c2ccc3c(N)n[nH]c3c2)cc(N2CCC[C@@H](C(=O)Nc3ccccc3)C2)n1.O=C(O)C(F)(F)F.O=C(O)C(F)(F)F [GSK2288359]	3%	13%	18%	0%	0%	8%	0%	11%	6%	14%	–	–	–	–	–	–	–	–	–
CS(=O)(=O)CCNCc1nc(-c2ccc3ncnc(Nc4ccc(OCc5cccc(F)c5)c(Cl)c4)c3c2)cs1.Cl [GW583340]	0%	0%	1%	0%	0%	9%	0%	4%	9%	18%	–	–	–	–	–	–	–	–	–
Clc1ccc(-c2cc(-c3c[nH]nc3-c3ccccn3)ccn2)cc1 [GW681251]	0%	1%	0%	0%	11%	18%	0%	16%	0%	19%	–	–	–	–	–	–	–	–	–
CC(C)(C)OC(=O)NC1CCCN(c2cc(-c3ccc4c(N)n[nH]c4c3)nc(N)n2)C1 (centres unmarked) [GSK2286096]	0%	0%	0%	0%	0%	17%	0%	6%	70%	8%	–	–	–	–	–	–	–	–	–
O=C(c1ccc(-c2cc(-c3c[nH]nc3-c3ccccn3)ccn2)cc1)N1CCCC1 [GW792479]	0%	0%	0%	26%	0%	30%	0%	0%	0%	0%	–	–	–	–	–	–	–	–	–
CC(=O)Nc1n[nH]c2ncc(-c3ccccc3)cc12 [SB-548492]	35%	30%	18%	7%	0%	0%	20%	0%	0%	0%	–	–	–	–	–	–	–	–	–
COc1cc2ncnc(Nc3ccc(OCc4ccccc4Br)c(Cl)c3)c2cc1OC.Cl [GI261590]	0%	3%	0%	0%	11%	0%	0%	14%	0%	22%	–	–	–	–	–	–	–	–	–
FC(F)(F)c1ccc(-c2cc(-c3c[nH]nc3-c3ccccn3)ccn2)cc1 [GW599550]	0%	0%	4%	0%	0%	12%	0%	0%	7%	31%	–	–	–	–	–	–	–	–	–
Cc1cccc(-c2nc(Nc3ccc4[nH]nnc4c3)c3ccccc3n2)n1 [GW867587]	0%	0%	0%	0%	20%	0%	0%	0%	0%	0%	–	–	–	–	–	–	–	–	–
